The values below come from the supplement of paper PMC9334596.

This assay relates to mPer2Luc MEF. The assay is described as follows: PER2::LUC luminescence relative to vehicle control (fold of vehicle); higher = higher PER2::LUC reporter signal. Particulars: 10 µM. The gist of the method:
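Mouse embryonic fibroblasts carrying the mPer2Luc reporter were seeded at ~3000 cells per well in 384-well plates, 48 h before compounds from commercial libraries were added at 10 μM. Cells were grown in DMEM with 10% FBS at 37 °C and 5% CO2. Luminescence was read with the ONE-Glo luciferase assay system 24 h and 30 h after treatment, followed by an alamarBlue viability assay. The value is PER2::LUC luminescence as fold of vehicle control.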

The structures appear in SMILES notation. Values joined by “and” are separate entries in the source; they are usually repeats but may differ in a detail not shown here. Identical values can stand only once. Whole data set: some 5,300 compounds, median “PER2::LUC luminescence relative to vehicle control” near 0.96, cut for the highest 2% near 1.3. This excerpt belongs to a sample that is enriched for the highest values.

For `CCCCCCC(=O)CCCCCC/C=C/C[C@@H](O)[C@H](O)[C@@](N)(CO)C(=O)O`, the “PER2::LUC luminescence” value (time after treatment 24 h) is 1.26 and the “PER2::LUC luminescence” value (time after treatment 30 h) worked out at 1.35.

Regarding `CC1(C)C(=O)N(c2ccc(C#N)c(C(F)(F)F)c2)C(=S)N1c1ccc(C(N)=O)c(F)c1`, the “PER2::LUC luminescence” value is 1.06 (time after treatment 24 h) and 1.11 (time after treatment 30 h).

As to `COC1=CC(=O)O[C@@H](/C=C/c2ccccc2)C1`, the “PER2::LUC luminescence” value came out at 1.28 (time after treatment 24 h) and 1.35 (time after treatment 30 h).

Consider `CC1=C[C@]23C(=O)[C@@H](C=C(CO)[C@@H](O)[C@]2(O)[C@H]1O)[C@H]1[C@@H](C[C@H]3C)C1(C)C`, for which the “PER2::LUC luminescence” value runs as follows: (time after treatment 24 h) 0.981; (time after treatment 30 h) 0.957.

Take `CC(=O)OCC1=C[C@H]2[C@@H]3C(C)(C)[C@]3(OC(=O)Cc3ccccc3)C[C@@H](C)[C@]2(O)[C@@H]2C=C(C)C(=O)[C@@]2(O)C1`: the “PER2::LUC luminescence” value (time after treatment 24 h) is 1.21 and the “PER2::LUC luminescence” value (time after treatment 30 h) was 1.09.

In the case of `O=[N+]([O-])c1cc([As](=O)(O)O)ccc1O`, the “PER2::LUC luminescence” value is, setting by setting: (time after treatment 24 h) 1.08; (time after treatment 30 h) 1.54.

Take `COc1c2c3c4c(c(OC)c(=O)c5c(O)cc(OC)c(c6c(OC)cc(O)c(c1=O)c63)c54)[C@@H](C(C)=O)[C@@](C)(O)C2`: the “PER2::LUC luminescence” value runs as follows: (time after treatment 24 h) 1.14; (time after treatment 30 h) 1.06.

On to `NCC(CC(=O)O)c1ccc(Cl)s1` (racemic), for which the “PER2::LUC luminescence” value (time after treatment 24 h) came to 1.04 and the “PER2::LUC luminescence” value (time after treatment 30 h) was found to be 0.985.

On to `CC(=O)OC12CC(C)C3(O)C4C=C(C)C(=O)[C@@]4(O)CC(CO)=C[C@H]3C1C2(C)C` (stereo not given in full), for which the “PER2::LUC luminescence” value by setting is: (time after treatment 24 h) 1.15; (time after treatment 30 h) 0.967.

On to `CCN(CC)C(=O)NC1CC2c3cccc4[nH]cc(c34)CC2N(C)C1` (stereo not given), for which the “PER2::LUC luminescence” value was determined as 0.846 (time after treatment 24 h) and 0.986 (time after treatment 30 h).

Take `COc1ccc(C(C)(C)C)cc1CN[C@H]1C2CCN(CC2)[C@H]1C(c1ccccc1)c1ccccc1`: the “PER2::LUC luminescence” value (time after treatment 24 h) is 0.868 and the “PER2::LUC luminescence” value (time after treatment 30 h) was found to be 0.939.

On to `CN(C(=O)Cc1ccc(Cl)c(Cl)c1)[C@H](CN1CCCC1)c1cccc(N=C=S)c1`, for which the “PER2::LUC luminescence” value is, setting by setting: (time after treatment 24 h) 0.676; (time after treatment 30 h) 0.687.

Regarding `NC(CCCCCP(=O)(O)O)C(=O)O` (racemic), the “PER2::LUC luminescence” value (time after treatment 24 h) worked out at 1.22 and the “PER2::LUC luminescence” value (time after treatment 30 h) turned out to be 1.09.

`CC(C)CC(NC(=O)C(Cc1ccccc1)NC(=O)CNC(=O)C(C)NC(=O)C(N)Cc1ccc(O)cc1)C(=O)O` (stereo not given): the “PER2::LUC luminescence” value reads like this: (time after treatment 24 h) 1.03; (time after treatment 30 h) 0.904.

For `NCCc1c[nH]c2ccc(O)cc12`, the “PER2::LUC luminescence” value (time after treatment 24 h) is 0.925 and the “PER2::LUC luminescence” value (time after treatment 30 h) is 0.97.

Turning to `CCCC(=O)O[C@@H]1[C@@H](C)[C@@]2(O)[C@@H](C=C(CO)C[C@]3(O)C(=O)C(C)=C[C@@H]23)[C@@H]2C(C)(C)[C@]12OC(=O)CCC`, the “PER2::LUC luminescence” value by setting is: (time after treatment 24 h) 1.13; (time after treatment 30 h) 0.899.

For the molecule `NC(=O)CI`, the “PER2::LUC luminescence” value reads like this: (time after treatment 24 h) 1.59; (time after treatment 30 h) 1.31.

On to `C=CCc1ccc(OC)cc1`, for which the “PER2::LUC luminescence” value runs as follows: (time after treatment 24 h) 0.993; (time after treatment 30 h) 0.968.

On to `COc1ccc(O)c(C(C)(C)C)c1.COc1ccc(O)cc1C(C)(C)C`, for which the “PER2::LUC luminescence” value amounted to 0.868 (time after treatment 24 h) and 1.18 (time after treatment 30 h).

In the case of `COc1cc(=O)oc(/C=C/C=C/C=C/C(C)=C/[C@@]2(C)O[C@H](C)[C@](C)(O)[C@H]2O)c1C`, the “PER2::LUC luminescence” value runs as follows: (time after treatment 24 h) 0.952; (time after treatment 30 h) 0.913.

`COC(N)=O`: the “PER2::LUC luminescence” value reads like this: (time after treatment 24 h) 1.07; (time after treatment 30 h) 1.01.

As to `CC(=O)Nc1cc([As](=O)(O)O)ccc1O`, the “PER2::LUC luminescence” value is 1.04 and 1.02 (time after treatment 24 h); 1.06 and 0.878 (time after treatment 30 h).

As to `Cc1ncc(C[n+]2csc(CCO)c2C)c(=O)[nH]1`, the “PER2::LUC luminescence” value reads like this: (time after treatment 24 h) 1.01; (time after treatment 30 h) 0.895.

`Cc1o[nH]c(=O)c1CC(N)C(=O)O` (racemic): the “PER2::LUC luminescence” value came to 0.875 (time after treatment 24 h) and 0.984 (time after treatment 30 h).

For `NCCc1ccccc1`, the “PER2::LUC luminescence” value is, setting by setting: (time after treatment 24 h) 1.03; (time after treatment 30 h) 1.04.

With `C[C@@H]1OC(=O)[C@H]2C[C@H]3CCCC[C@@H]3[C@@H](/C=C/[C@H]3CCC[C@H](C)N3C)[C@@H]12`, the “PER2::LUC luminescence” value was determined as 0.807 (time after treatment 24 h) and 0.884 (time after treatment 30 h).

Turning to `COc1cc2c(cc1F)C(c1ccccc1Cl)=Nc1c(n[nH]c1C)N2`, the “PER2::LUC luminescence” value (time after treatment 24 h) was found to be 0.461 and the “PER2::LUC luminescence” value (time after treatment 30 h) was determined as 0.367.

Take `C=C(C)c1cc2cc(C(C)=O)c(O)cc2o1`: the “PER2::LUC luminescence” value reads like this: (time after treatment 24 h) 1.31; (time after treatment 30 h) 1.39.

As to `CC(=O)Oc1ccc(/C=C/c2cc(OC(C)=O)cc(OC(C)=O)c2)cc1`, the “PER2::LUC luminescence” value was 1.76 (time after treatment 24 h) and 1.65 (time after treatment 30 h).

On to `NCCc1ccccn1`, for which the “PER2::LUC luminescence” value (time after treatment 24 h) is 0.99 and the “PER2::LUC luminescence” value (time after treatment 30 h) turned out to be 1.45.

As for `CCCN1C[C@H](C)N([C@H](c2ccc(C(=O)N(CC)CC)cc2)c2cccc(OC)c2)C[C@H]1C`, the “PER2::LUC luminescence” value is, setting by setting: (time after treatment 24 h) 0.894; (time after treatment 30 h) 0.899.

For `CC[C@H](C)[C@@H]([C@@H](CC(=O)N1CCC[C@H]1[C@H](OC)[C@@H](C)C(=O)N[C@H](C)[C@@H](O)c1ccccc1)OC)N(C)C(=O)[C@@H](NC(=O)[C@@H](NC)C(C)C)C(C)C`, the “PER2::LUC luminescence” value (time after treatment 24 h) came out at 0.378 and the “PER2::LUC luminescence” value (time after treatment 30 h) came to 0.38.

As for `N=C(N)NCCCCCCCCCCNC(=N)N`, the “PER2::LUC luminescence” value turned out to be 0.972 (time after treatment 24 h) and 0.965 (time after treatment 30 h).

Turning to `COC1=CC(=O)O[C@@H](/C=C/c2ccc3c(c2)OCO3)C1`, the “PER2::LUC luminescence” value (time after treatment 24 h) is 0.149 and the “PER2::LUC luminescence” value (time after treatment 30 h) is 0.152.

With `COc1ccc(/C=C/c2cc(O)cc(O)c2)cc1`, the “PER2::LUC luminescence” value is, setting by setting: (time after treatment 24 h) 1.69; (time after treatment 30 h) 1.76.

In the case of `Cn1cnc(CCN)c1`, the “PER2::LUC luminescence” value runs as follows: (time after treatment 24 h) 0.826; (time after treatment 30 h) 0.66.

As to `COC1=CC(=O)O[C@@H](CCc2ccc3c(c2)OCO3)C1`, the “PER2::LUC luminescence” value (time after treatment 24 h) stood at 0.859 and the “PER2::LUC luminescence” value (time after treatment 30 h) turned out to be 0.763.

For `NNC(N)=O`, the “PER2::LUC luminescence” value runs as follows: (time after treatment 24 h) 1.09; (time after treatment 30 h) 0.875.

Regarding `O=C(O)CF`, the “PER2::LUC luminescence” value was found to be 1.08 (time after treatment 24 h) and 1.08 (time after treatment 30 h).

Regarding `O=[N+]([O-])c1ccc([As](=O)(O)O)cc1`, the “PER2::LUC luminescence” value (time after treatment 24 h) came to 1.13 and the “PER2::LUC luminescence” value (time after treatment 30 h) came out at 0.866.

For `NCCc1ccc(O)cc1`, the “PER2::LUC luminescence” value reads like this: (time after treatment 24 h) 1.03 and 0.947; (time after treatment 30 h) 0.942 and 0.934.

As to `Cc1[nH]c2ccc(O)cc2c1CCN`, the “PER2::LUC luminescence” value by setting is: (time after treatment 24 h) 1.08 and 1.05; (time after treatment 30 h) 0.977 and 1.35.

For the molecule `O=C(O)[C@@H]1C[C@H]2C[C@@H](CP(=O)(O)O)CC[C@H]2CN1`, the “PER2::LUC luminescence” value runs as follows: (time after treatment 24 h) 1.03; (time after treatment 30 h) 0.966.

For `OCC1C(O)C(O)C2C(O)CCN12` (stereo not given), the “PER2::LUC luminescence” value (time after treatment 24 h) came to 1.1 and the “PER2::LUC luminescence” value (time after treatment 30 h) was 1.08.

Regarding `C=CCN1CC[C@@]2(C)c3cc(O)ccc3C[C@@H]1C2C` (single isomer, unassigned; (+)), the “PER2::LUC luminescence” value was found to be 0.969 (time after treatment 24 h) and 0.939 (time after treatment 30 h).
